About 83,000 compounds went through this panel and 20% of them were active in at least one assay; those are over-represented in the sample as a whole.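 Cells were grown in 96-well plates and exposed to the test compound at a single concentration for 48 hours; results are reported as percent growth, with values below 10 considered active.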 Unmarked numbers belong to inactive results. Activity calls are given as the source filed them.
Tests used:
Experiment in all cases: NCI-60 one-dose screen, 48 h (100 = growth as untreated, 0 = no growth, -100 = all killed)
Settings in all cases: 10 µM
[1] = tested on: HT29 colon
[2] = tested on: SNB-75 CNS
[3] = tested on: SNB-19 CNS
[4] = tested on: U251 CNS
[5] = tested on: PC-3 prostate
[6] = tested on: SK-MEL-5 melanoma
[7] = tested on: UACC-62 melanoma
[8] = tested on: LOX IMVI melanoma
[9] = tested on: SK-MEL-2 melanoma
[10] = tested on: EKVX NSCLC
[11] = tested on: SN12C renal
[12] = tested on: UO-31 renal
[13] = tested on: TK-10 renal
[14] = tested on: ACHN renal
[15] = tested on: CAKI-1 renal
[16] = tested on: CCRF-CEM leukemia
[17] = tested on: MOLT-4 leukemia
[18] = tested on: SR leukemia
[19] = tested on: A498 renal
[20] = tested on: SK-MEL-28 melanoma

## CCN(CCCCCCCCCCN1CC(=O)N(CCCCCCCCCCN(CC)Cc2ccccc2OC)CC1=O)Cc1ccccc1OC
[1]
  growth: -57.8% (active)
[2]
  growth: -15.7% (active)
[3]
  growth: -20% (active)
[4]
  growth: -71.1% (active)
[5]
  growth: -40.9% (active)
[6]
  growth: -100% (active)
[7]
  growth: -80.5% (active)
[8]
  growth: -86.6% (active)
[9]
  growth: -60.6% (active)
[10]
  growth: -0.258% (active)
[11]
  growth: 9.4% (active)
[12]
  growth: -74.8% (active)
[13]
  growth: 10.1%
[14]
  growth: 3.48% (active)
[15]
  growth: -12.8% (active)
[16]
  growth: -25.5% (active)
[17]
  growth: -32.7% (active)
[18]
  growth: -61.3% (active)

## CCCCCCCCCCCCCCCCCCOCC(COCCOCC[N+]1(CCCCCC(=O)[O-])CCCC1)Oc1ncccn1 (configuration not stated)
[1]
  growth: 22.7%
[2]
  growth: 6.6% (active)
[3]
  growth: 18.5%
[4]
  growth: 8.23% (active)
[5]
  growth: 0.371% (active)
[7]
  growth: 54.4%
[8]
  growth: 39.9%
[9]
  growth: 70.3%
[10]
  growth: 63.4%
[11]
  growth: 46.6%
[12]
  growth: 98.7%
[13]
  growth: 7.83% (active)
[14]
  growth: 69.2%
[15]
  growth: 93.5%
[19]
  growth: 73.7%
[16]
  growth: 32.3%
[17]
  growth: 32.5%
[18]
  growth: 29.9%

## c1ccc2c(c1)oc1c3cccnc3ccc21
[1]
  growth: 95.8%
[2]
  growth: 70.1%
[3]
  growth: 95.3%
[4]
  growth: 97.9%
[5]
  growth: 79.3%
[7]
  growth: 92.8%
[8]
  growth: 87.1%
[20]
  growth: 92.7%
[9]
  growth: 96.9%
[10]
  growth: 64.4%
[11]
  growth: 93.2%
[12]
  growth: 44.2%
[13]
  growth: 118%
[14]
  growth: 87.9%
[15]
  growth: 84.1%
[19]
  growth: 87.2%
[16]
  growth: 111%
[17]
  growth: 61.4%

## COc1ccc(-c2nsc3c2NC(=O)CC3c2ccc(F)cc2)cc1 (configuration not stated)
[1]
  growth: 4.71% (active)
[2]
  growth: 63.5%
[3]
  growth: 72.5%
[4]
  growth: 33.6%
[5]
  growth: 39.1%
[7]
  growth: 51.2%
[8]
  growth: 44.4%
[20]
  growth: 57.5%
[9]
  growth: -11.7% (active)
[11]
  growth: 51.6%
[12]
  growth: 48.7%
[13]
  growth: 38.5%
[14]
  growth: 47.1%
[15]
  growth: 24.3%
[19]
  growth: 53.8%
[17]
  growth: 21.7%
[18]
  growth: 3.34% (active)

## N=C1c2nc3n(c2C(=O)c2nc4n(c21)CCCC4)CCCC3
[1]
  growth: -13.7% (active)
[2]
  growth: -97% (active)
[3]
  growth: 30%
[4]
  growth: 50.7%
[5]
  growth: 90.6%
[7]
  growth: -85.1% (active)
[8]
  growth: -68% (active)
[20]
  growth: -67.2% (active)
[9]
  growth: 82.7%
[10]
  growth: 95.6%
[11]
  growth: -86.1% (active)
[12]
  growth: 46.9%
[13]
  growth: 128%
[14]
  growth: 69.4%
[15]
  growth: 88.8%
[19]
  growth: 52.1%
[16]
  growth: 92.9%
[17]
  growth: 85.4%
[18]
  growth: 69.5%

## COC(=O)c1ccc(=O)oc1
[1]
  growth: 113%
[2]
  growth: 91.1%
[3]
  growth: 103%
[4]
  growth: 97.4%
[5]
  growth: 91.5%
[7]
  growth: 93.6%
[8]
  growth: 98.4%
[9]
  growth: 91.9%
[10]
  growth: 98.6%
[11]
  growth: 85.8%
[12]
  growth: 75.7%
[13]
  growth: 103%
[14]
  growth: 98.9%
[15]
  growth: 101%
[16]
  growth: 101%
[17]
  growth: 94%
[18]
  growth: 89.2%

## COc1ccc(-c2nc3sc(C4CC4)nn3c2/C=C2/C(=O)Nc3ccc(OC)cc32)cc1
[1]
  growth: 73.2%
[2]
  growth: -2.41% (active)
[3]
  growth: 66.8%
[4]
  growth: 72.8%
[5]
  growth: 58.1%
[7]
  growth: 44%
[8]
  growth: 52.1%
[20]
  growth: 24.9%
[9]
  growth: 49.6%
[11]
  growth: 91.9%
[12]
  growth: 75.6%
[13]
  growth: 95.8%
[14]
  growth: 78%
[15]
  growth: 78.8%
[19]
  growth: 49.4%
[16]
  growth: 75.8%
[18]
  growth: 26.5%

## CCN(CC)CCC(=O)Nc1cccc2c1C(=O)c1c(c(O)c3ccccc3c1O)C2=O
[1]
  growth: 57.5%
[2]
  growth: 38%
[3]
  growth: 77.3%
[4]
  growth: 64.6%
[5]
  growth: 45.4%
[7]
  growth: 79.6%
[8]
  growth: 40.6%
[20]
  growth: 34%
[9]
  growth: 112%
[11]
  growth: 59.5%
[12]
  growth: -68% (active)
[13]
  growth: 95.6%
[14]
  growth: 21.6%
[15]
  growth: 14%
[19]
  growth: 71.4%
[16]
  growth: -3.1% (active)
[17]
  growth: 2.61% (active)
[18]
  growth: 6.44% (active)

## CN(C)c1ccc(/C=C/C=N/NC(=O)c2cc(O)c(O)c(O)c2)cc1
[1]
  growth: 111%
[2]
  growth: 81.3%
[3]
  growth: 79.9%
[4]
  growth: 59.7%
[5]
  growth: 85.8%
[6]
  growth: 92.9%
[7]
  growth: 107%
[8]
  growth: 91.4%
[11]
  growth: 105%
[12]
  growth: 65.9%
[13]
  growth: 101%
[14]
  growth: 76.8%
[15]
  growth: 93.4%
[19]
  growth: 88.1%
[16]
  growth: 16.1%
[17]
  growth: 48%
[18]
  growth: 32.9%

## COc1ccc(-c2nc3sc(-c4ccccc4)c(-c4ccccc4)n3c2/C=C/C(=O)c2ccccn2)cc1
[1]
  growth: 34.7%
[2]
  growth: 29.1%
[3]
  growth: 97.1%
[4]
  growth: 85.4%
[5]
  growth: 3.71% (active)
[7]
  growth: 104%
[8]
  growth: 90.5%
[20]
  growth: 104%
[9]
  growth: 67.3%
[11]
  growth: 86.6%
[12]
  growth: 66%
[13]
  growth: 90.7%
[14]
  growth: 66.2%
[15]
  growth: 87.1%
[16]
  growth: 52.4%
[17]
  growth: 45.7%
[18]
  growth: 78.4%

## CN(C)N=Nc1nn(C(=O)Nc2ccc(Cc3ccccc3)cc2)c2ccccc12
[1]
  growth: 41%
[2]
  growth: 101%
[3]
  growth: 64%
[4]
  growth: 67.9%
[5]
  growth: 29.5%
[7]
  growth: -8.25% (active)
[8]
  growth: 1.48% (active)
[20]
  growth: 43.2%
[9]
  growth: 58.4%
[11]
  growth: 58.9%
[12]
  growth: 41.9%
[14]
  growth: 34.3%
[15]
  growth: 15.5%
[19]
  growth: 82.4%
[16]
  growth: 64.8%
[17]
  growth: 64.1%
[18]
  growth: 59.8%

## O=C(O)CCCCSc1ncnc2nc[nH]c12
[1]
  growth: 106%
[2]
  growth: 102%
[3]
  growth: 107%
[4]
  growth: 95.5%
[5]
  growth: 99.1%
[7]
  growth: 111%
[8]
  growth: 92.3%
[20]
  growth: 112%
[9]
  growth: 92.4%
[11]
  growth: 107%
[12]
  growth: 70%
[13]
  growth: 98%
[14]
  growth: 102%
[15]
  growth: 93.5%
[19]
  growth: 132%
[16]
  growth: 101%
[17]
  growth: 101%

## CNc1ccc(CSc2ccc(C)cc2)cc1
[1]
  growth: 100%
[2]
  growth: 60.7%
[3]
  growth: 93.3%
[4]
  growth: 52.4%
[5]
  growth: 60%
[7]
  growth: 86.2%
[8]
  growth: 92.1%
[9]
  growth: 96.8%
[10]
  growth: 102%
[11]
  growth: 29.4%
[12]
  growth: 24.1%
[13]
  growth: 86.1%
[14]
  growth: 108%
[15]
  growth: 73.2%
[16]
  growth: 43.7%
[17]
  growth: 82.6%
[18]
  growth: 80.4%

## O=C(Nc1cccc(-n2cc(-c3ccncc3)c(-c3cc(O)cc(Cl)c3)n2)c1)Nc1ccc(Cl)c(C(F)(F)F)c1
[1]
  growth: 35.3%
[2]
  growth: 24.1%
[3]
  growth: 44.5%
[4]
  growth: -26.5% (active)
[5]
  growth: 5.34% (active)
[7]
  growth: -1.44% (active)
[8]
  growth: 2.08% (active)
[9]
  growth: -37.9% (active)
[11]
  growth: 34.6%
[12]
  growth: 18.5%
[13]
  growth: 25.9%
[14]
  growth: 21.3%
[15]
  growth: 29.1%
[19]
  growth: 21.5%
[16]
  growth: 9.31% (active)
[17]
  growth: -18% (active)
[18]
  growth: -30.6% (active)

## O=C1/C(=C\c2ccccc2)CN(C(=O)c2ccccc2F)C/C1=C\c1ccccc1
[1]
  growth: -46.7% (active)
[2]
  growth: 53.5%
[3]
  growth: 51%
[4]
  growth: -36% (active)
[5]
  growth: 8.54% (active)
[7]
  growth: -17.4% (active)
[8]
  growth: -86% (active)
[20]
  growth: -56.7% (active)
[9]
  growth: 54.8%
[11]
  growth: 6.12% (active)
[12]
  growth: 12.4%
[13]
  growth: 53.8%
[14]
  growth: -3.34% (active)
[15]
  growth: 30.4%
[19]
  growth: 45%
[17]
  growth: -4.02% (active)
[18]
  growth: -35.1% (active)

## N=C(N)c1ccc(-c2ccc(-c3cccs3)s2)cc1
[1]
  growth: -53.8% (active)
[2]
  growth: 70.9%
[3]
  growth: 109%
[4]
  growth: -48.5% (active)
[5]
  growth: 78%
[7]
  growth: 40.4%
[8]
  growth: -81.7% (active)
[20]
  growth: 37.7%
[9]
  growth: 99%
[11]
  growth: 85.9%
[12]
  growth: 17.1%
[13]
  growth: 67.8%
[14]
  growth: 85.8%
[15]
  growth: 85.2%
[19]
  growth: -25.9% (active)
[16]
  growth: -36.1% (active)
[17]
  growth: -48.6% (active)
[18]
  growth: -35.6% (active)

## COc1ccc2c(c1)O/C(=C\c1ccc([N+](=O)[O-])o1)C2=O
[1]
  growth: -33.1% (active)
[2]
  growth: 58.7%
[3]
  growth: 59.7%
[4]
  growth: 9.08% (active)
[5]
  growth: -2.47% (active)
[7]
  growth: -37.6% (active)
[8]
  growth: -64.7% (active)
[20]
  growth: 41.9%
[9]
  growth: -39.4% (active)
[11]
  growth: 6.92% (active)
[12]
  growth: -73.5% (active)
[13]
  growth: -33.7% (active)
[14]
  growth: 6.05% (active)
[15]
  growth: -2.99% (active)
[19]
  growth: 56.6%
[16]
  growth: 0.117% (active)
[17]
  growth: -0.0457% (active)
[18]
  growth: 7.61% (active)

Reference: PubChem BioAssay (NCI)
